Composite z-score and z-score data for 5 molecules are collected here from PubChem BioAssay.

Assay [1] can be described thus: small molecules captured by biotinylated probe aFSTL3 – biochemical, small-molecule microarray, fluorescence 635/667, stem cell growth factor project, primary screen (AID 1064).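 Note: measures binding of the biotinylated anti-FSTL3 antibody to printed compounds.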 Conditions: higher = more signal.
The nature of assay [2]: binders from COS7 lysate, DM2A8 probe, primary screen, torsin A project, cell lysate, small-molecule microarray, fluorescence 635/667 (AID 1065). Conditions: higher = more signal, COS7 lysate expressing mutant human TOR1A.
Assay [3] can be described thus: small molecules captured by biotinylated probe aFGF2 – biochemical, small-molecule microarray, fluorescence 635/667, stem cell growth factor project, primary screen (AID 1067).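 Note: measures binding of biotinylated aFGF2 protein to printed compounds on slides; z-score merges feature fluorescence and signal-to-noise across triplicate slides.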 Conditions: higher = more signal.
Assay [4] can be described thus: small molecules captured by biotinylated probe aFGF10 – biochemical, small-molecule microarray, fluorescence 635/667, stem cell growth factor project, primary screen (AID 1071).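 Note: score merges 667 nm spot intensity and signal to noise from triplicate slides.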 The note with it: higher = more signal.
For assay [5], the target named is Neurogenic locus notch homolog protein 2 (Homo sapiens) (UniProt Q04721). Briefly: small molecules binding Notch2 protein – biochemical, small-molecule microarray, 635 nm fluorescence, stem cell growth factors, primary screen (AID 1073). Conditions: higher = more signal.
Assay [6] concerns the target Pro-neuregulin-1, membrane-bound isoform (Homo sapiens) (UniProt Q02297). Briefly: small molecules binding neuregulin-1 protein – biochemical, small-molecule microarray, fluorescence 635/667, psychiatric disease protein project, primary screen (AID 1075).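 Note: score combines 667 nm spot fluorescence with signal to noise.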 Conditions: NRG1 binding, 635 nm fluorescence, higher = more signal.
Assay [7] deals with Neuregulin-1 EGF-like domain. In words: small molecules binding NRG1 EGF domain – biochemical, small-molecule microarray, 635 nm fluorescence, primary screen (AID 1081).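 Note: binding of the protein to compounds printed on small-molecule microarray slides.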 Conditions: higher = more signal.
A short description of assay [8]: FRG1 expression reporter modulators in myotubes – cell-based, C2C12 myotubes, firefly/Renilla luciferase, luminescence, FRG1 inhibition for FSHD, primary screen (AID 1084). Conditions: FRG1 promoter luciferase, higher = more signal, called active from +8 up or from −8 down.
Assay [9] in a line: small molecules captured by biotinylated probe aFST – biochemical, small-molecule microarray, fluorescence 635/667, stem cell growth factor project, primary screen (AID 1086).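 Note: score merges 667 nm fluorescence with signal-to-noise of each printed compound spot.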 Conditions: higher = more signal.
Assay [10] can be described thus: binders of probe aHhip on microarray, primary screen, stem cell growth factor project, biochemical, small-molecule microarray, fluorescence 635/667 (AID 1087).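 Note: score merges spot fluorescence at 667nm with spot signal to noise ratio.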 The note with it: higher = more signal.
For assay [11], the system named is PRMT1 (protein arginine N-methyltransferase 1). Briefly: small molecules binding arginine methyltransferase PRMT1 – biochemical, small-molecule microarray, 635 nm fluorescence, primary screen (AID 1088).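 Note: binding of Prmt1 protein to compounds spotted on small-molecule microarray slides.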 Conditions: higher = more signal.
Assay [12] in a line: growth effects on S. cerevisiae YJM789 – YJM789 clinical isolate, OD600, 24 h, basal, primary screen (AID 1089).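 Note: growth of clinical yeast isolate S. cerevisiae YJM 789 seeded 1000 cells per well; test concentration not given here.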 The note with it: higher = more signal, called active from +8 up or from −8 down.
Assay [13] is described as follows: S. pombe growth modifiers, basal conditions – strain 972, OD600, 24 h, no modulator, primary screen (AID 1090).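 Note: basal condition with compound alone and no growth modifier present; test concentration not given here.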 The note with it: S. pombe 972 growth, higher = more signal, called active from +8 up or from −8 down.
Assay [14] can be described thus: budding yeast growth modifiers under rapamycin – strain BY4716, OD600, 96 h, primary screen (AID 1091). Note: test concentration not given here. Conditions: S. cerevisiae BY4716 + rapamycin, higher = more signal, called active from +8 up or from −8 down.
For assay [15], the target named is Torsin-1A-interacting protein 2 (Homo sapiens) (UniProt Q8NFQ8). In words: small molecules binding lysate-expressed LULL1 – cell lysate, human LULL1 lysate, 635/667 nm fluorescence, primary screen (AID 1092).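 Note: probe is lysate of COS7 cells overexpressing human LULL1; score merges per-feature 667 nm fluorescence with signal-to-noise.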 The note with it: small-molecule microarray, hLULL1 lysate binding, 635 nm fluorescence; higher = more signal.
Assay [16] can be described thus: optical density change of DRC41 E. coli – strain DRC41, OD650, 24 h, E. coli filamentation project, primary screen (AID 1093).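 Note: MC1000 strain lacking acrAB efflux and sulA so SOS filamentation is blocked; test concentration not given here.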 Conditions: E. coli DRC41 growth, higher = more signal, called active from +8 up or from −8 down.
A short description of assay [17]: probe aLefty2 binding to arrayed compounds – biochemical, biotinylated probe, 635/667 nm fluorescence, primary screen (AID 1094).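 Note: score merges spot fluorescence near 667 nm with spot signal-to-noise ratio.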 Conditions: small-molecule microarray, higher = more signal.
Assay [18] relates to Noggin (protein binding on small-molecule microarray). In words: small molecules binding Noggin protein – biochemical, 635/667 nm fluorescence, primary screen (AID 1095).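 Note: score merges 667 nm feature fluorescence with signal to noise over triplicate slides.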 The note with it: 635 nm fluorescence, higher = more signal.
Assay [19] deals with Neurogenic locus notch homolog protein 3 (Homo sapiens) (UniProt Q9UM47). In words: small molecules binding NOTCH3 protein – biochemical, 635/667 nm fluorescence, primary screen (AID 1096). The note with it: small-molecule microarray, 635 nm fluorescence, higher = more signal.
Assay [20] in a line: probe aEGFR binding to arrayed compounds – biochemical, biotinylated probe, 635/667 nm fluorescence, primary screen (AID 1097).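 Note: probe is a biotinylated anti-EGFR antibody binding compounds printed on slides; score combines fluorescence near 667 nm and signal to noise of each spot.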 The note with it: small-molecule microarray, higher = more signal.

Activity calls are given as the source filed them.

Chain of Pro-neuregulin-1, membrane-bound isoform (Homo sapiens) (Q02297 whole entry, looked up, the tested form may be a part, canonical isoform): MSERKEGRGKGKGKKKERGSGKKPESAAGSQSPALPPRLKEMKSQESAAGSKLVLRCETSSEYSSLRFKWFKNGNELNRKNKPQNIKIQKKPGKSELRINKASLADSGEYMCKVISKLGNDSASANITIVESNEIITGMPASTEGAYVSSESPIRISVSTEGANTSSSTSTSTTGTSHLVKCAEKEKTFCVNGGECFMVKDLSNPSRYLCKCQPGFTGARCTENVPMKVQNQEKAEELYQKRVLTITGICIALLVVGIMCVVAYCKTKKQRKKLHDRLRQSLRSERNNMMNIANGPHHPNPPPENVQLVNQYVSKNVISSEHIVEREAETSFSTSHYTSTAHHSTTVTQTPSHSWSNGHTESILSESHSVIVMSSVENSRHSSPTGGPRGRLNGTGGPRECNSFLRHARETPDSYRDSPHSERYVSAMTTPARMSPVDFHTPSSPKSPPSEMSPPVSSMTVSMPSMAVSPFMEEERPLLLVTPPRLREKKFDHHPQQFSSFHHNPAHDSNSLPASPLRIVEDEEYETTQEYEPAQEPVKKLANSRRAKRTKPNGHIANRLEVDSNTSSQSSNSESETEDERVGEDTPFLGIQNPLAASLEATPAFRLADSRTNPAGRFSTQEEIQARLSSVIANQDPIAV
Chain of Torsin-1A-interacting protein 2 (Homo sapiens) (Q8NFQ8 whole entry, looked up): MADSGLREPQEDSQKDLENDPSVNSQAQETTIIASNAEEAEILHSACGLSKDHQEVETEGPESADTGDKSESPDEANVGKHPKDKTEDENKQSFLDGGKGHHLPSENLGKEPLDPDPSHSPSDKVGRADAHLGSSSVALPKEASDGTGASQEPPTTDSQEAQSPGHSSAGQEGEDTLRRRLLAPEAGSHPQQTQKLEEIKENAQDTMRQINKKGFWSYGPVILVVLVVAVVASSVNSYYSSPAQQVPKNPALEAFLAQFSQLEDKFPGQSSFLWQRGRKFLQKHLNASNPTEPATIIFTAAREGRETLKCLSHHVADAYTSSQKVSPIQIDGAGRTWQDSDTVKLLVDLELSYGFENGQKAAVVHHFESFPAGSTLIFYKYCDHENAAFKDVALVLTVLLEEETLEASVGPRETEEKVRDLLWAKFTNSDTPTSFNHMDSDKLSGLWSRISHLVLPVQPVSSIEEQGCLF
Chain of Neurogenic locus notch homolog protein 2 (Homo sapiens) (Q04721 whole entry, looked up, canonical isoform): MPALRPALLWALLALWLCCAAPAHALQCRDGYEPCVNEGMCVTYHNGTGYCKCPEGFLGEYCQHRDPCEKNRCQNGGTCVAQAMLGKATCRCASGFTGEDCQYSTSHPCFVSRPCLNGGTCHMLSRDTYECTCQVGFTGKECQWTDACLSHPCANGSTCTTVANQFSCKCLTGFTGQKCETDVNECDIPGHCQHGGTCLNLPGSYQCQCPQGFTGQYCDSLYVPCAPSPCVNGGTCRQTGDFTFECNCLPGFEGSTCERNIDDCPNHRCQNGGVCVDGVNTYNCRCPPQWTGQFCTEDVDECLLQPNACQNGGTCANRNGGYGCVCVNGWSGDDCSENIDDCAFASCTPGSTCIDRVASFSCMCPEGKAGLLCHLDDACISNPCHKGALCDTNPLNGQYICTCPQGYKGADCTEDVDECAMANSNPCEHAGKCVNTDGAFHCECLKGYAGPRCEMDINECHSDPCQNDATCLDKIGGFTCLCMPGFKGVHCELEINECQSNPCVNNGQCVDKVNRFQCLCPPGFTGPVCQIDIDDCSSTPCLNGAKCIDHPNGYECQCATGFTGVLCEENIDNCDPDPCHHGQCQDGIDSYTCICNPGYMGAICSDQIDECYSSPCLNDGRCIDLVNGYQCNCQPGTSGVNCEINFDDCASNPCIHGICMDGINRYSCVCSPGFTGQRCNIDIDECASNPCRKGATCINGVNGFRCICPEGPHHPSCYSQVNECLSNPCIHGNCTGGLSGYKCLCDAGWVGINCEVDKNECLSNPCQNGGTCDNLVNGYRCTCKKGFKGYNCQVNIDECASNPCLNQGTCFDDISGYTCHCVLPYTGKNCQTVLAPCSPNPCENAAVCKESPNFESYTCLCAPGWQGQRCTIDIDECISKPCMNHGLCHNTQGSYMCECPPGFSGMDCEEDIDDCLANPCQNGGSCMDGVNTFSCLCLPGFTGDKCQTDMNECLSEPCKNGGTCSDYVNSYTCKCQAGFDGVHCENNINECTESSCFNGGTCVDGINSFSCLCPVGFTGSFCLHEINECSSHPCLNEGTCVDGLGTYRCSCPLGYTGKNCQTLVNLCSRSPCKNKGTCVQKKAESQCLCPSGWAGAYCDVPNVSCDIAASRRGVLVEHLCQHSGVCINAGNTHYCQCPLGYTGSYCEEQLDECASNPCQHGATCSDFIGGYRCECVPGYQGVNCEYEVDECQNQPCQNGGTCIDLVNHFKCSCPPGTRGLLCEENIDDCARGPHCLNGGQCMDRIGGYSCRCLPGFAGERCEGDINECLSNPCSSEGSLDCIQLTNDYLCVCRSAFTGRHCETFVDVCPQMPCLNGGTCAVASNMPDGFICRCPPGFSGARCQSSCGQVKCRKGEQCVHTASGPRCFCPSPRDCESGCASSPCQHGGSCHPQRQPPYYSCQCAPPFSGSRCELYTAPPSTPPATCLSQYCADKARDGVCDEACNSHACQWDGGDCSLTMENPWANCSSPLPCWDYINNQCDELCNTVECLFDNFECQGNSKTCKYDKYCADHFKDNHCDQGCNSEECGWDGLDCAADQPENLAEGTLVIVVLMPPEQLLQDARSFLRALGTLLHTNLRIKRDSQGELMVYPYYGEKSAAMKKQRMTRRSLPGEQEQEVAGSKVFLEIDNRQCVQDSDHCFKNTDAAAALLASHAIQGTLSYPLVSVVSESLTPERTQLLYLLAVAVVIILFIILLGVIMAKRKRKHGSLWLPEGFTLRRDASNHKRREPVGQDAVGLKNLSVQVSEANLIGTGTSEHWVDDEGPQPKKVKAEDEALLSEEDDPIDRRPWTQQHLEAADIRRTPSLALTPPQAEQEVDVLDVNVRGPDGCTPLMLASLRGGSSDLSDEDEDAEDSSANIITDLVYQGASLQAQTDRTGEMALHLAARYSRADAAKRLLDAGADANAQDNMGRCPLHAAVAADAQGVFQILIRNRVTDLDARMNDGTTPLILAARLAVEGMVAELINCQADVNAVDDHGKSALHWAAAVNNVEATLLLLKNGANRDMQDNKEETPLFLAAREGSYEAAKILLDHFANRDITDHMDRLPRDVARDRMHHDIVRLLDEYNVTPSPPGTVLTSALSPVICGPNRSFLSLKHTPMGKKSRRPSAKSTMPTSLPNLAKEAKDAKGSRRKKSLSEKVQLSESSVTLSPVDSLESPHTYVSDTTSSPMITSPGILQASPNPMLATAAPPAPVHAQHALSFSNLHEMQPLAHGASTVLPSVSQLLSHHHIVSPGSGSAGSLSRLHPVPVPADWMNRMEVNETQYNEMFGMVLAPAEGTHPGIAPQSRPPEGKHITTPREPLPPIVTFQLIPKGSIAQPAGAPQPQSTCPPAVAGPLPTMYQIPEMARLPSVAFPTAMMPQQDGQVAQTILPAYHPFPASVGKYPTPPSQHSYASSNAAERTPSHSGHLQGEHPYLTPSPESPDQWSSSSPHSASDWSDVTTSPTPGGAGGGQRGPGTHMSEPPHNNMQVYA

As for `COCCOC(=O)N1C(=O)[C@@]2(c3cc(C#CC4=CCCCC4)ccc31)[C@H](c1ccc(O)cc1)N1[C@H](c3ccccc3)[C@H](c3ccccc3)OC(=O)[C@H]1[C@@H]2C(=O)Nc1nc2ccccc2s1`, the composite z-score is -0.177 in assay [1]; 0.441 in assay [2]; 0.0323 in assay [3]; 0.969 in assay [4]; 1.24 in assay [5]; 0.896 in assay [6]. The composite z-score is 1.23 in assay [7]; 1.06 in assay [9]; 0.0972 in assay [10]; 1.54 in assay [11]; 3.5 in assay [15]; -0.141 in assay [17]. The composite z-score was 0.824 in assay [18], 1.04 in [19] and 0.178 in [20]. The z-score was 1.53 (inactive) in assay [8]; 0.724 (inactive) in assay [12]; 0.0687 (inactive) in [13]; 0.801 (inactive) in [14]; -0.249 (inactive) in assay [16].
With `O=C1O[C@@H](c2ccccc2)[C@@H](c2ccccc2)N2[C@@H](c3ccc(O)cc3)[C@]3(C(=O)Nc4ccccc43)[C@@H](C(=O)Nc3nc4ccccc4s3)[C@H]12`, the composite z-score in assay [1] is 0.0072; in [2] it was 0.155; in [3], -0.0206; in assay [4], 0.43; in assay [5], -0.434; in assay [6], 1.28. Besides, the composite z-score in assay [7] is 1.15; in [9] it was 0.642; in assay [10] it was 0.0373; in [11], 1.51; in [15] it was 2.77; in assay [17], -0.15. The values for the composite z-score in [18], in [19] and in assay [20] were 0.797, 0.881 and -0.132, respectively. For the same molecule, the z-score was -2.37 (inactive) in assay [8]; 0.813 (inactive) in assay [12]; 0.849 (inactive) in [13]; 1.4 (inactive) in [14]; -0.0768 (inactive) in [16].
As to `NCCCCCCNC(=O)[C@@H]1C[C@@H]2C(=O)N3CCC[C@H]3C(=O)N2[C@@H]1c1ccc(O)cc1`, the composite z-score in [1] is 0.327; in [2], -0.055; in assay [3], -0.0006; in [4], 0.0841; in assay [5], 0.337; in assay [6] it was 1.9. For the same molecule, the composite z-score in assay [7] was 1.18; in [9], 1.1; in assay [10], 0.154; in assay [11] it was 1.25; in assay [15] it was 2.02; in assay [17], -0.0912. Moreover, the composite z-score in [18] is 1.58; in [19] it was 0.494; in assay [20] it was -0.0568. For the same molecule, the z-score in assay [8] is 0.15 (inactive); in assay [12], -0.723 (inactive); in [13], -1.22 (inactive); in assay [14], -0.476 (inactive); in [16] it was -1.03 (inactive).
Take `COC1(C)CN(Cc2ccccc2Br)[C@H](/C=C/c2ccccc2)[C@H](Cc2ccccc2)O1` (stereo not given in full): the composite z-score in [1] was -0.366; in assay [2], 0.115; in assay [3], -0.194; in assay [4], -0.0452; in assay [5] it was -0.669; in assay [6], -0.435. Also, the composite z-score is -0.426 in [7]; -0.317 in assay [9]; 0.0373 in assay [10]; -0.355 in assay [11]; -0.92 in assay [15]; -0.231 in [17]. The composite z-score in assay [18] was -0.391; in assay [19], -0.789; in assay [20], -0.159. Besides, the z-score was -0.916 (inactive) in [8]; -0.0969 (inactive) in [12]; 0.239 (inactive) in assay [13]; 0.243 (inactive) in assay [14]; 1.07 (inactive) in assay [16].
With `CCCCC(CC)C(O)C1C=CC2C(=O)N(c3ccccc3)C(=O)C2N1Nc1ccc([N+](=O)[O-])cc1` (stereo not given), the composite z-score in assay [1] was -0.294; in assay [2], 0.153; in [3], 0.141; in assay [4], 0.848; in [5], 1.73; in [6] it was 1.88. The composite z-score in [7] is 1.26; in assay [9], 1.1; in [10] it was -0.234; in [11] it was 1.55; in [15], 3.65; in assay [17], 0.0958. The composite z-score was determined as 0.547 in assay [18], 1.03 in [19] and 0.11 in assay [20]. Besides, the z-score in assay [8] was -1.62 (inactive); in assay [12] it was -0.777 (inactive); in [13], -0.126 (inactive); in assay [14] it was 1.44 (inactive); in [16] it was -0.191 (inactive).
